Source: PubChem BioAssay (Tox21)
Where “and” joins values, the source holds several entries; their conditions need not be identical. Equal values may be shown once. A structure can be active in one record and inactive in another. Calls of active or inactive are those of the source. Entries that show only a call come without a potency. Unless noted, calls follow the shape of the dose curve; as a rule, active = well fitted curve in the direction sought with a large enough effect in the repeat runs; inconclusive = weak or mixed curves; inactive = no such curve, though single readings can be large; an effect the other way counts as inactive or inconclusive.

Tests used:
[1] = qHTS assay to identify small molecule antagonists of the thyroid receptor (TR) signaling pathway - cell viability counter screen (AID 743064); also: nearly all actives have a fitted effect of over 50% in size
Method in brief: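 Viability of T3-stimulated (1 nM final) GH3.TRE-Luc cells is measured by CellTiter-Fluor fluorescence after 23.5 h compound exposure at 37 °C plus 30 min reagent incubation.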

[2] = qHTS assay to identify small molecule antagonists of the thyroid receptor (TR) signaling pathway (AID 743065); also: series mostly up to about 70 µM; nearly all actives have a fitted effect of over 55% in size
Method in brief: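 GH3.TRE-Luc rat pituitary cells carrying two TR response elements driving luciferase were plated for 4 h, given compound plus 1 nM T3 (final), and incubated 23.5 h at 37 C. ONE-Glo luminescence measured reporter inhibition; CellTiter-Fluor fluorescence tracked cytotoxicity.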

[3] = test system: thyroid hormone receptor (rat, GH3 cells); assay: qHTS assay to identify small molecule agonists of the thyroid receptor (TR) signaling pathway (AID 743066; calls by dose curve; also: potency is read from the fitted curve at half-maximal effect)
[4] = target: Estrogen receptor (Homo sapiens) (UniProt P03372); assay: qHTS assay to identify small molecule antagonists of the estrogen receptor alpha (ER-alpha) signaling pathway (AID 743069; active = well fitted curve in the direction sought with a large enough effect in the signal ratio in the repeat runs, not every such curve was filed as active; inconclusive = weak or mixed curves, or effect the other way; inactive = no such curve, though single readings can be large or run the other way; the % refers to the signal ratio; also: potency is read from the fitted curve at half-maximal effect)
Method in brief: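 HEK293 cells stably carrying an ER-alpha-UAS-bla beta-lactamase reporter were pre-cultured overnight in 2% charcoal-stripped FBS medium. Test compounds in DMSO were added together with 17beta-estradiol for 18 hr at 37C. Read-out was fluorescence after 2 hr with LiveBLAzer B/G FRET substrate at room temperature.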

[5] = qHTS assay to identify small molecule antagonists of the estrogen receptor alpha (ER-alpha) signaling pathway - cell viability counter screen (AID 743074; calls by dose curve; also: nearly all actives have a fitted effect of over 45% in size)
[6] = target: Estrogen receptor (Homo sapiens) (UniProt P03372); assay: qHTS assay to identify small molecule agonists of the estrogen receptor alpha (ER-alpha) signaling pathway (AID 743075; calls by dose curve; also: potency is read from the fitted curve at half-maximal effect)
[7] = target: Estrogen receptor (Homo sapiens) (UniProt P03372); assay: qHTS assay to identify small molecule agonists of the estrogen receptor alpha (ER-alpha) signaling pathway using the BG1 cell line (AID 743079); also: nearly all actives have a fitted effect of over 20% in size; also: potency is read from the fitted curve at half-maximal effect
[8] = qHTS assay to identify small molecule antagonists of the estrogen receptor alpha (ER-alpha) signaling pathway using the BG1 cell line (AID 743080; calls by dose curve;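 also: BG1 cells stimulated with 17beta-estradiol alongside compound; series mostly up to about 70 µM; nearly all actives have a fitted effect of over 25% in size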)
Method in brief: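 Seeding, 24 h rest, compound transfer from DMSO, 17beta-estradiol addition, 21.5 h incubation, CellTiter-Fluor (30 min, 37 C), then ONE-Glo (30 min, room temperature): this sequence was run on BG1-Luc-4E2 reporter cells.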

[9] = qHTS assay to identify small molecule antagonists of the estrogen receptor alpha (ER-alpha) signaling pathway using the BG1 cell line - cell viability counter screen (AID 743081);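 also: compound given together with 17beta-estradiol as the ER stimulus; series mostly up to about 70 µM; nearly all actives have a fitted effect of over 45% in size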
[10] = target: Aromatase (Homo sapiens) (UniProt P11511); assay: qHTS assay to identify aromatase inhibitors (AID 743083); also: series mostly up to about 70 µM; nearly all actives have a fitted effect of over 55% in size
[11] = qHTS assay to identify aromatase inhibitors - cell viability counter screen (AID 743084);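 also: cells stimulated with testosterone during compound exposure; nearly all actives have a fitted effect of over 55% in size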
[12] = qHTS assay to identify small molecule that activate the aryl hydrocarbon receptor (AhR) signaling pathway - cell viability counter screen (AID 743086);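 also: HepG2 liver cells carrying the AhR DRE luciferase reporter; series mostly up to about 70 µM; nearly all actives have a fitted effect of over 45% in size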
Method in brief: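 HepG2-AhR-luc (HG2L7.5c1) cells, 4000/well, were preincubated 5 h at 37C, exposed to compound in qHTS format for 24 hr at 37C, then given CellTiter-Fluor for 30 min; viability was read as fluorescence in the reporter wells.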

[13] = target: Peroxisome proliferator-activated receptor gamma (Homo sapiens) (UniProt P37231); assay: qHTS assay to identify small molecule agonists of the peroxisome proliferator-activated receptor gamma (PPARg) signaling pathway (AID 743094; active = well fitted activation curve with a large enough effect in the signal ratio in the repeat runs, not every such curve was filed as active; inconclusive = weak or mixed curves, or effect the other way; inactive = no such curve, though single readings can be large or run the other way; the % refers to the signal ratio)
Method in brief: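 GeneBLAzer PPARg UAS-bla HEK293H cells carrying a stably integrated beta-lactamase reporter were pre-incubated 5 h at 37C, then exposed to compounds in DMSO for 17 h at 37C; LiveBLAzer B/G FRET substrate was added for 1 h at room temperature and fluorescence read.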

[14] = target: Peroxisome proliferator-activated receptor gamma (Homo sapiens) (UniProt P37231); assay: qHTS assay to identify small molecule antagonists of the peroxisome proliferator-activated receptor gamma (PPARg) signaling pathway (AID 743191; calls by dose curve; also: series mostly up to about 63 µM; nearly all actives have a fitted effect of over 30% in size)
Method in brief: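 GeneBLAzer PPARg UAS-bla HEK293H cells carrying a UAS-driven beta-lactamase reporter were plated at 3000 cells/well, preincubated 5 h at 37C, then given compound for 17 h at 37C; LiveBLAzer B/G FRET substrate was read after 1 h at room temperature.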

[15] = qHTS assay to identify small molecule antagonists of the peroxisome proliferator-activated receptor gamma (PPARg) signaling pathway - cell viability counter screen (AID 743194); also: nearly all actives have a fitted effect of over 55% in size
Method in brief: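 PPARg-UAS-bla HEK293H cells were plated, rested 5 h at 37 C, then treated with compounds plus rosiglitazone (50 nM final) for 17 h at 37 C; viability was then read by CellTiter-Glo luminescence after 30 min at room temperature.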

[16] = qHTS assay for small molecule agonists of the antioxidant response element (ARE) signaling pathway (AID 743202; active = well fitted activation curve with a large enough effect in the signal ratio in the repeat runs, not every such curve was filed as active; inconclusive = weak or mixed curves, or effect the other way; inactive = no such curve, though single readings can be large or run the other way; the % refers to the signal ratio; also: potency is read from the fitted curve at half-maximal effect)
Method in brief: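 Read-out: LiveBLAzer B/G FRET substrate fluorescence after 2 h at room temperature, following 16 h compound treatment at 37 C of HepG2 cells carrying an ARE-driven beta-lactamase reporter.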

[17] = qHTS assay for small molecule agonists of the antioxidant response element (ARE) signaling pathway - cell viability counter screen (AID 743203; calls by dose curve; also: nearly all actives have a fitted effect of over 55% in size)
Method in brief: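 CellSensor ARE-bla HepG2 cells, 2,000 per well, rested 5 hrs at 37C/5% CO2, then exposed to compound in DMSO for 16 hrs; viability read as CellTiter-Glo luminescence after 30 min at room temperature, in the reporter wells.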

[18] = qHTS assay for small molecule activators of the heat shock response signaling pathway (AID 743210; active = well fitted activation curve with a large enough effect in the signal ratio in the repeat runs, with a control signal flat, not every such curve was filed as active; inconclusive = weak or mixed curves; the % refers to the signal ratio; also: series mostly up to about 63 µM)
Method in brief: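 HSE-bla HeLa cells (beta-lactamase reporter under heat shock response elements) were exposed to compounds for 5 h at 37 C, then loaded with LiveBLAzer B/G FRET substrate for 2.5 h at room temperature before fluorescence reading.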

[19] = target: Aryl hydrocarbon receptor (Homo sapiens) (UniProt P35869); assay: qHTS assay to identify small molecule that activate the aryl hydrocarbon receptor (AhR) signaling pathway (AID 743085);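 also: HG2L7.5c1 human HepG2 liver cells with stably integrated DRE-driven firefly reporter; series mostly up to about 70 µM; nearly all actives have a fitted effect of over 15% in size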
Method in brief: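 A multiplexed format paired cell viability (CellTiter-Fluor fluorescence) with AhR-dependent luciferase output (ONE-Glo luminescence) in the same wells of HepG2 DRE-luc cells after 24 h compound exposure at 37C.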

[20] = qHTS assay for small molecule activators of the heat shock response signaling pathway - cell viability counter screen (AID 743209); also: nearly all actives have a fitted effect of over 50% in size
Method in brief: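 CellSensor HSE-bla HeLa cells, plated overnight at 37 C/5% CO2, were exposed to compounds in DMSO for 5 h at 37 C. Viability was then read in the same wells by CellTiter-Glo luminescence after 30 min at room temperature.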

Chain of Peroxisome proliferator-activated receptor gamma (Homo sapiens) (P37231 whole entry, looked up): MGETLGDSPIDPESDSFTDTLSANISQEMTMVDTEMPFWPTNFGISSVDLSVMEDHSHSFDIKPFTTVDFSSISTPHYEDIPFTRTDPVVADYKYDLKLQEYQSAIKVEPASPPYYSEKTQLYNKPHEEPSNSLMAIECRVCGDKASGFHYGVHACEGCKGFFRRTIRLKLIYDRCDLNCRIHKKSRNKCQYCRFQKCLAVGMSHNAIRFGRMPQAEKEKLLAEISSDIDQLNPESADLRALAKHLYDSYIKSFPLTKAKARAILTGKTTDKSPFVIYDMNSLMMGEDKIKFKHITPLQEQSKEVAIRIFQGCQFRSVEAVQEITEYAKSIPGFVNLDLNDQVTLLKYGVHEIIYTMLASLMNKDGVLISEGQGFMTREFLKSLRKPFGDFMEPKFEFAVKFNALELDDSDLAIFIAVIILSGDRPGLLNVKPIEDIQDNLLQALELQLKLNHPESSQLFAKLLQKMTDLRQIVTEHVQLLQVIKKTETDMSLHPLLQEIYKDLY
Chain of Aryl hydrocarbon receptor (Homo sapiens) (P35869 whole entry, looked up): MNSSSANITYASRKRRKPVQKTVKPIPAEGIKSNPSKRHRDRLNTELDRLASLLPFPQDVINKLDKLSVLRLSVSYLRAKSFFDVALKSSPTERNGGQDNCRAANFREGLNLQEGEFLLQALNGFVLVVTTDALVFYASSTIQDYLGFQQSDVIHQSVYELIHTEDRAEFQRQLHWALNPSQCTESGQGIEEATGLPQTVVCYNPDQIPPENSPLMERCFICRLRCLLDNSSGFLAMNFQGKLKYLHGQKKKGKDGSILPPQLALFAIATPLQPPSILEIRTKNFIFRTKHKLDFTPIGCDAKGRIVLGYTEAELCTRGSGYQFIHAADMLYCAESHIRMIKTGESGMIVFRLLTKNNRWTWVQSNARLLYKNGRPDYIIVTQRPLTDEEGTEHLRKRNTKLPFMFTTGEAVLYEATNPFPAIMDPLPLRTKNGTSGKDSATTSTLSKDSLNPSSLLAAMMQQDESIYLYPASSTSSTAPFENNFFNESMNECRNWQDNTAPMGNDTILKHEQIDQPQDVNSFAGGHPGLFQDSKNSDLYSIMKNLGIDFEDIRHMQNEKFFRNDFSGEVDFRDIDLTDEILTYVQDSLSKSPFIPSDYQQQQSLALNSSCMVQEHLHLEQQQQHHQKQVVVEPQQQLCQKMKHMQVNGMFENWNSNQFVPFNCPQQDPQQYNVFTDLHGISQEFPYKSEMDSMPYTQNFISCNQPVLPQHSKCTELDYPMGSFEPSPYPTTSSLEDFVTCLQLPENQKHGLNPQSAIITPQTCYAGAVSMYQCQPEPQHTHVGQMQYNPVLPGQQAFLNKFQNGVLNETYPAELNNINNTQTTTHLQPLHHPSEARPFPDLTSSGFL
Chain of Aromatase (Homo sapiens) (P11511 whole entry, looked up): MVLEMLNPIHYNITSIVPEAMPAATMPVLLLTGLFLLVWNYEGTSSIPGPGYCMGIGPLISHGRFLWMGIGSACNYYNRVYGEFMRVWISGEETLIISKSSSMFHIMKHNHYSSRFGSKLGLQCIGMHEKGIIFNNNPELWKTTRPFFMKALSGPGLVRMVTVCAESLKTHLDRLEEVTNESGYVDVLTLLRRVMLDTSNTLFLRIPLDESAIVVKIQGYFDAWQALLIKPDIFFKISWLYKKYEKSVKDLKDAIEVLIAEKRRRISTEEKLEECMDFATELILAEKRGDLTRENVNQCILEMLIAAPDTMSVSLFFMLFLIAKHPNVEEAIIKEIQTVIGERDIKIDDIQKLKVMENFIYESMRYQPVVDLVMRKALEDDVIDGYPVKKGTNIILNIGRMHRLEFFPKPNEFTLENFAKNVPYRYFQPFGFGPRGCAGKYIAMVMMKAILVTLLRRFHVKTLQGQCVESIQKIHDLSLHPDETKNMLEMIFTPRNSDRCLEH
Chain of Estrogen receptor (Homo sapiens) (P03372 whole entry, looked up): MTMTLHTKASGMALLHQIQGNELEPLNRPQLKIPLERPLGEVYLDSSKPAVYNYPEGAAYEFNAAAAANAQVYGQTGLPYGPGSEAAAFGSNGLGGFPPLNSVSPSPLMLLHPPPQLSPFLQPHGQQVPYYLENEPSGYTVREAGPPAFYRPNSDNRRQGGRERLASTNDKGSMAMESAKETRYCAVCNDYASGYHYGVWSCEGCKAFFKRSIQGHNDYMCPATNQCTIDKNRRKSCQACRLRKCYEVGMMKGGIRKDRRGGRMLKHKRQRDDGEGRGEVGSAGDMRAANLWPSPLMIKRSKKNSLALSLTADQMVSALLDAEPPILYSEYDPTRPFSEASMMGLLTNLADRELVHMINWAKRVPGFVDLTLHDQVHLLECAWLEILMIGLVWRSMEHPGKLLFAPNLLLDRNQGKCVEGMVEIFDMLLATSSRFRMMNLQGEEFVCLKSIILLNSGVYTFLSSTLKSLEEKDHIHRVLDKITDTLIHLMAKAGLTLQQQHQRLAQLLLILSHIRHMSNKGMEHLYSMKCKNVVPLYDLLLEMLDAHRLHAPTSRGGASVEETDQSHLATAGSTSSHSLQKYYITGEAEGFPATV

SMILES	Potency [1]	Potency [2]	Potency [3]	Potency [4]	Potency [5]	Potency [6]	Potency [7]	Potency [8]	Potency [9]	Potency [10]	Potency [11]	Potency [12]	outcome [13]	Potency [14]	Potency [15]	Potency [16]	Potency [17]	outcome [18]	Potency [19]	Potency [20]
Cc1ccc(N)c([N+](=O)[O-])c1	inactive	inactive	inactive	inactive	inactive	inactive	38.1 µM (active) and inactive	inactive	inactive	inactive	inactive	inactive	inactive	inactive	inactive	inactive	inactive	inactive	–	–
CCOC(=O)C(C)Oc1ccc(Oc2cnc3cc(Cl)ccc3n2)cc1 (stereo unspecified)	inactive	inactive	inactive	inactive	inactive	inactive	inactive	inactive	inactive	inactive	inactive	inactive	inactive	inactive	inactive	inactive	inactive	–	–	–
CCC/C=C/C=O	inactive	inactive	inactive	inactive	inactive	inactive	inactive	inactive	inactive	inactive	inactive	inactive	inactive	–	inactive	inactive	inactive	–	inactive	inactive
CCO[Si](CCCNC(N)=O)(OCC)OCC	inactive	inactive	inactive	inactive	inactive	inactive	inactive	inactive	inactive	inactive	inactive	inactive	inactive	inactive	inactive	inactive	inactive	inactive	inactive	inactive
Cc1ccc(C(C)(C)C)cc1	inactive	inactive	inactive	inactive	inactive	inactive	inactive	inactive	inactive	inactive	inactive	inactive	inactive	inactive	inactive	inactive	inactive	–	inactive	inactive
O=S1(=O)CCCO1	inactive	inactive	inactive	inactive	inactive	inactive	inactive	inactive	inactive	inactive	inactive	inactive	inactive	inactive	inactive	inactive	inactive	–	inactive	inactive
OC[C@H]1O[C@@H]2O[C@H]3[C@H](O)[C@@H](O)[C@@H](O[C@H]4[C@H](O)[C@@H](O)[C@@H](O[C@H]5[C@H](O)[C@@H](O)[C@@H](O[C@H]6[C@H](O)[C@@H](O)[C@@H](O[C@H]7[C@H](O)[C@@H](O)[C@@H](O[C@H]1[C@H](O)[C@H]2O)O[C@@H]7CO)O[C@@H]6CO)O[C@@H]5CO)O[C@@H]4CO)O[C@@H]3CO	inactive	inactive	inactive	inactive	inactive	inactive	23.7 µM (active) and inactive	inactive	inactive	inactive	inactive	inactive	inactive	inactive	inactive	inactive	inactive	inactive	inactive	inactive
CC(=O)Oc1c(C)c(C)c2c(c1C)CC[C@@](C)(CCC[C@H](C)CCC[C@H](C)CCCC(C)C)O2	inactive	inactive	inactive	inactive	inactive	inactive	inactive	inactive	inactive	inactive	inactive	inactive	inactive	inactive	inactive	inactive	inactive	inactive	inactive	inactive
ClC/C=C/CCl	inactive	inactive	inactive	inactive	inactive	inactive	inactive	inactive	inactive	inactive	inactive	inactive	inactive	inactive	inactive	24.1 µM (active) and 24.5 µM (active)	inactive	inactive	–	–
O=C1CCc2ccccc2O1	inactive	inactive	inactive	inactive	inactive	inactive	inactive	inactive	inactive	inactive	inactive	inactive	inactive	inactive	inactive	inactive	inactive	–	inactive	inactive
CCC(Cc1c(I)cc(I)c(N)c1I)C(=O)O (stereo unspecified)	inactive	inactive	inactive	inactive and 47.5 µM [inconclusive] (active)	inactive	8.11 µM [inconclusive] (active) and 5.32 µM [activator] (active)	inactive	inactive	inactive	inactive	inactive	inactive	inactive	–	inactive	23.6 µM (active)	inactive	–	inactive	–
CN(C)C	inactive	inactive	inactive	inactive	inactive	inactive	inactive	inactive	inactive	inactive	inactive	inactive	inactive	inactive	inactive	inactive	inactive	–	inactive	inactive
CCCCCCC(C)O (stereo unspecified)	inactive	inactive	55.6 µM (active) and inactive	inactive	inactive	inactive	inactive	inactive	inactive	inactive	inactive	inactive	inactive	inactive	inactive	inactive	inactive	–	inactive	–
C/C=C/C(=O)N(CC)c1ccccc1C	inactive	inactive	inactive	inactive	inactive	inactive	inactive	inactive	inactive	inactive	inactive	inactive	inactive	inactive	inactive	inactive	inactive	–	inactive	inactive
